Results as given in ChEMBL document CHEMBL4513216, “Probing the Open Global Health Chemical Diversity Library for Multistage-Active Starting Points for Next-Generation Antimalarials” (ACS Infect Dis, 2020).
Among all 69,000 compounds or so, about 8,600 (12%) showed an effect of 50% or more. The sample holds strong results, similar compounds and a random draw of the others, so the mix is not that of the screen.

system: Plasmodium berghei; experiment: Screen against P. berghei liver stage (PbLuc), transformed with Luciferase, at 10uM; format: functional, HepG2; conditions: tested at 10 uM

| SMILES | INHIBITION [%] |
| --- | --- |
| Cc1c(C(=O)N2CCC3(CCCNC3=O)C2)sc2nc[nH]c(=O)c12 (configuration not stated) | 12.9 |
| O[C@@H]1CN(Cc2ccncc2)C[C@H]1Oc1ccccc1 | 39.7 |
| CCCNc1cc(C(=O)N2CCOCC2)nc(C)n1 | 34.6 |
| CN1CCC(CCNC(=O)c2ccc(N(C)S(C)(=O)=O)cc2Cl)CC1 | 8.47 |
| O=C(NCc1nc(C2CC2)no1)N1CCOC(c2ccccc2F)C1 (configuration not stated) | 35 |
| Fc1cnc(N2CCn3cc(CNc4ccccn4)nc3C2)nc1 | 47.2 |
| O=S(=O)(c1cncc(F)c1)N1CCSC2(CCCCC2)C1 | 28.5 |
| NC(=O)CSc1nccc(-c2ccc3c(c2)OCO3)n1 | -22.6 |
| CCc1nc(Cn2c(=O)c3c(C(F)(F)F)cc(C)nc3n2C)no1 | 10.5 |
| CC(C)C(NC(=O)Cn1ccc(=O)n(C)c1=O)c1ccc(F)cc1 (configuration not stated) | 53.8 |
| COCCNC(=O)C[C@@H]1COC[C@H]2CN(CC3CCOCC3)C[C@@H]12 | 36.7 |
| CC(C)[C@@H]1CN(C(=O)C2(c3ccccc3)CCN(C)CC2)C[C@H]1N(C)C | 39.4 |
| O=C(c1cccnc1)N1CCOC(CCCc2ccccc2)C1 (configuration not stated) | 60.9 |
| Cc1ccc(C(=O)Nc2cn[nH]c2)cc1 | 31.005 |
| O=C(Nc1nccs1)NC1CCN(Cc2ccccc2)CC1 | 15 |
| CCC(=O)N1CCC(Cc2cnc(Nc3cnccn3)cn2)CC1 | 16.5 |
| CCNC(=O)Nc1ncc(-c2cccnc2)s1 | 4.41 |
| O=c1[nH]c(COc2cccc(F)c2)nc2c1CCNC2 | 15.8 |
| CCCc1cc(=O)n(CC(N)=O)c(-n2nc(C)cc2C)n1 | 81.3 |
| Cc1cc(C)n(CC2CCCN2C(=O)c2cnccn2)n1 (configuration not stated) | -3.7 |
| Cc1cc(NC(=O)CN2CCc3cncnc3C2)on1 | 43.3 |
| Cc1nnc(SC2CCc3ccccc3NC2=O)n1C (configuration not stated) | 38.1 |
| COCC(=O)N1CCN(C)C(=O)C(Cc2ccccc2-c2cccs2)C1 (configuration not stated) | -20.6 |
| COCCn1ccc2c(C(=O)NCC3CCCO3)cccc21 (configuration not stated) | 23.7 |
| CN1[C@H](CN2CCCC2)C[C@@H]2CN(C(=O)Cc3cccs3)CC[C@@H]21 | 49.1 |
| Cc1ccc2c(c1)CCC21CCN(C(=O)CN(C)C)CC1 | 38.5 |

| SMILES | INHIBITION [%] |
| --- | --- |
| Cc1cc(C(F)(F)F)nc(CNC(=O)C2CCCCCN2C)n1 (configuration not stated) | 54.5 |
| CCOc1ccc(CSC(C)c2nc(C)no2)nc1 (configuration not stated) | 60.2 |
| Cc1ccc(C(=O)NC2CCN(Cc3nc(CC(C)C)no3)CC2)s1 | 18.6 |
| Cc1ccc(N(CCC#N)C(=O)CCc2cccnc2)cc1C | 11.9 |
| CSC(C)C(=O)NS(=O)(=O)c1ccc(F)c(C(F)(F)F)c1 (configuration not stated) | 25 |
| Cc1cc(C(=O)N2CCC(Nc3cccnc3)CC2)c(C)s1 | -19.5 |
| COc1ncccc1N(C)C(=O)Cn1cc(-c2ccccc2)nn1 | 4.34 |
| CC(C)c1nccc(CN2CCC(O)(CN3CCCCC3)C2)n1 (configuration not stated) | 32.5 |
| Cc1cc(CN2CCCC2Cn2cccn2)no1 (configuration not stated) | 9.2 |
| COc1ccnc(N2CCN(Cc3ncc(-c4ccccc4)o3)CC2)n1 | 56 |
| CN(C)CC1(O)CCN(C(=O)Cc2ccc3ccccc3c2)C1 (configuration not stated) | -37.7 |
| O=C(c1ccncc1)N1C[C@@H](OCc2cccnc2)[C@H]2OCCC[C@H]21 | 10.6 |
| CC(C)C1=NOC2(CCN(S(C)(=O)=O)CC2)C1 | -35.4 |
| CC(C(=O)NCCOc1ccccc1)n1cncn1 (configuration not stated) | 2.97 |
| Cc1nc(CN2C[C@@H]3CN(C(=O)C4CC4)C[C@@H]3C2=O)cs1 | 42.6 |
| CC(C)c1nn(C)c(Cl)c1CNCc1cccnc1N(C)C | 57.5 |
| NC(=O)[C@@H]1CCCN1C(=O)c1csc(-c2ccc(C(F)(F)F)cc2)n1 | 28.4 |
| O=C(c1c(O)cnc2ccccc12)N1CCN(CC(F)F)CC1 | -32.1 |
| Cc1cccc(C(=O)N2CCn3c(CN4CCN(C)CC4)cnc3C2)n1 | 68.4 |
| Cc1nccc(NCc2cc3n(n2)CCCN(S(C)(=O)=O)C3)n1 | 24.9 |
| Fc1ccc(CN2CCCCC2Cn2cncn2)c2ncccc12 (configuration not stated) | 21.6 |
| CC(C)(NS(C)(=O)=O)c1nc(-c2ccncc2)no1 | 22 |
| CNc1nc2cn(-c3cccc(OC)c3)c(=O)c-2c[nH]1 | -98.45 |
| Cc1ccc(N2CCCc3sc(C(=O)NCc4ccncc4)nc32)nn1 | 42.5 |
| CC(=O)N1CCC(c2nc3ccc(-c4cccc(F)c4)cn3n2)CC1 | 79.2 |
| CCCc1cc(N2CCCC2Cn2cc(C)cn2)n2ncnc2n1 (configuration not stated) | -60.9 |
